Measurements taken from PubChem BioAssay (NCI).
This is part of a sample that, as a whole, favours compounds with a hit. Of some 79,000 tested, about 15% had one in any assay. A number with no mark means an inactive call. Activity calls are given as the source filed them. Cut-off read from the data, not from the text of the source: active = growth inhibition above about 70%; inactive = the rest. Where a SMILES comes first, the peptide text is derived from it. The star is where a group is joined. Cbz = O=C(OCc1ccccc1)*; Boc = CC(C)(C)OC(=O)*; OSu = O=C1CCC(=O)N1O*; Bn = c1ccc(C*)cc1

How the values were obtained:
[1] = NCI Yeast Anticancer Drug Screen. Data for the rad50 strain (AID 155);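 note: 0% = growth of vehicle-only cultures of the same strain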; details: S. cerevisiae rad50 strain growth inhibition, hits give high values
Procedure, shortened: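 Inhibition values express reduced yeast growth in compound-treated cultures relative to vehicle-treated controls.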

[2] = NCI Yeast Anticancer Drug Screen. Data for the mec2-1 strain (AID 157); details: S. cerevisiae mec2-1 strain, hits give high values
Procedure, shortened: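 Growth inhibition is read against vehicle-treated controls after compound exposure of the mec2-1 yeast strain, which is defective in DNA damage repair or cell cycle control.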

[3] = NCI Yeast Anticancer Drug Screen. Data for the sgs1 mgt1 strain (AID 161);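 note: 0% = growth of cultures given vehicle only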; details: S. cerevisiae sgs1 mgt1 strain, hits give high values
Procedure, shortened: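 Percent growth inhibition was derived by comparing compound-exposed mutant yeast with vehicle-exposed cultures. The strain carries alterations in DNA damage repair.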

[4] = NCI Yeast Anticancer Drug Screen. Data for the cln2 rad14 strain (AID 165);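 note: 0% = growth equal to vehicle treated cultures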; details: S. cerevisiae cln2 rad14 strain, hits give high values
Procedure, shortened: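 Growth inhibition, relative to vehicle-treated controls, is the read-out. The test organism is a yeast strain with defined genetic alterations, cln2 rad14.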

[5] = NCI Yeast Anticancer Drug Screen. Data for the bub3 strain (AID 167); details: S. cerevisiae bub3 mutant strain, hits give high values
Procedure, shortened: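 Steps: expose the mutant yeast strain to compound; grow alongside vehicle-treated cultures; measure growth; express inhibition against the vehicle cultures.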

[6] = NCI Yeast Anticancer Drug Screen. Data for the mlh1 rad18 strain (AID 175); details: S. cerevisiae mlh1 rad18 strain growth inhibition, hits give high values
Procedure, shortened: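 Cells of a genetically altered yeast strain, deficient in DNA damage repair, were treated with compound. Their growth was then compared with that of vehicle-treated cultures to give inhibition.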

[7] = at 5.0 µM (retest, dose inferred, filed as 0.5)
[8] = at 50.0 µM (retest, dose inferred, filed as 5.0)

| SMILES | growth inhibition [1, 7] | growth inhibition [1, 8] | growth inhibition ([1]; at 50.0 µM) | growth inhibition [2, 7] | growth inhibition [2, 8] | growth inhibition ([2]; at 50.0 µM) | growth inhibition [3, 7] | growth inhibition [3, 8] | growth inhibition ([3]; at 50.0 µM) | growth inhibition [4, 7] | growth inhibition [4, 8] | growth inhibition ([4]; at 50.0 µM) | growth inhibition [5, 7] | growth inhibition [5, 8] | growth inhibition ([5]; at 50.0 µM) | growth inhibition [6, 7] | growth inhibition [6, 8] | growth inhibition ([6]; at 50.0 µM) |
| --- | --- | --- | --- | --- | --- | --- | --- | --- | --- | --- | --- | --- | --- | --- | --- | --- | --- | --- |
| CCCCCCSC(=Cc1cccc[n+]1C)SCCCCCC | 98% (active) | 96% (active) | 99.5% (active) | 100% (active) | 98% (active) | 99.7% (active) | 100% (active) | 98% (active) | 99.7% (active) | 99% (active) | 95% (active) | 99.3% (active) | 98% (active) | 94% (active) | 99.5% (active) | 100% (active) | 97% (active) | 99.4% (active) |
| CCc1cc2nc3c(=O)[nH]c(=O)nc-3n(CCN(CCO)CCO)c2cc1CC | 5% | 3% | 41% | 10% | 27% | 30.6% | 2% | 15% | 55% | 2% | -6% | 37% | 2% | -7% | 18.1% | 2% | 7% | 81.9% (active) |
| O=C1c2ccccc2-c2nnc3c(c21)Cc1ccccc1C3 | -4% | 38% | 50.9% | -21% | 16% | 43% | -7% | 1% | 17.1% | -8% | 27% | 40.5% | 9% | 26% | 67.5% | -6% | 37% | 71% (active) |
| COc1cc2c(c(OC)c1OC)-c1ccc(SC)c(=O)cc1[C@@H](NC(=O)Oc1ccccc1)CC2 | 73% (active) | 31% | 54% | 24% | 29% | -0.55% | -9% | 9% | -2.45% | -12% | 13% | 1.65% | -8% | 8% | 0.9% | 20% | 43% | 12.6% |
| NCC(O)CSc1ccc(Cl)c(Cl)c1 (centres undefined) | 2% | 11% | 8.95% | -2% | -4% | 14.2% | 1% | 16% | 18.8% | 5% | 9% | 74.8% (active) | 3% | 3% | 17.2% | 4% | 7% | 11.4% |
| CN(C)C(=S)/N=c1\ssc(=S)n1-c1ccccc1 | 17% | 100% (active) | -13.9% | 39% | 99% (active) | -8.8% | 50% | 100% (active) | -13.1% | 38% | 99% (active) | -17.1% | 46% | 100% (active) | -2.45% | 23% | 99% (active) | 20.7% |
| N#Cc1cccc(C[P+](c2ccccc2)(c2ccccc2)c2ccccc2)c1 | 14% | 45% | 78.3% (active) | -1% | 22% | 46% | 3% | 38% | 75.8% (active) | 8% | 6% | 42.9% | 4% | 32% | 45.8% | 7% | 30% | 56.8% |
| Cc1ccc(N2CC(O)CN(c3ccc(C)cc3)CC(O)C2)cc1 (centres undefined) | 0% | 3% | 20.4% | -7% | -13% | 18.1% | -29% | 1% | 24.9% | 6% | -10% | 6.55% | 3% | 1% | 15.3% | 33% | 0% | 23.2% |
| CCCCCNC(=O)c1ccc(Cl)c(Cl)c1 | 6% | 49% | 64.8% | 5% | 45% | 28.4% | 7% | 63% | 83.2% (active) | 16% | 41% | 33.5% | 10% | 59% | 64.9% | 1% | 62% | 64.6% |
| c1ccc(C2CC(c3ccc4ccccc4c3)=Nc3ccccc3S2)cc1 (centres undefined) | 0% | 40% | 76.8% (active) | -4% | 72% (active) | 50.6% | 8% | 78% (active) | 80.8% (active) | -11% | 19% | 69.5% | 21% | 91% (active) | 96.5% (active) | 3% | 76% (active) | 88.1% (active) |
| COc1ccc(/C(Cl)=C(\C=O)c2ccc(Cl)c(Cl)c2)cc1 | 2% | 49% | 99% (active) | 8% | 70% (active) | 98.9% (active) | 13% | 85% (active) | 99.3% (active) | -10% | 55% | 92.5% (active) | 41% | 82% (active) | 97.8% (active) | 27% | 79% (active) | 98.2% (active) |
| c1ccc(OCCCOc2ccccc2)cc1 | 4% | 2% | -4.15% | -1% | -4% | 10.8% | 4% | 3% | 13% | 3% | -9% | -5.75% | 7% | 25% | 10.3% | 2% | -1% | 61.9% |
| CN(c1ccc(C(N)=O)cc1)c1c(O)c2ccccc2[nH]c1=O | 1% | 58% | -27.9% | -1% | 48% | 6.8% | 1% | 51% | 14.6% | 4% | 42% | 24.9% | -4% | 46% | 23.5% | 0% | 63% | 15.5% |
| CC(C)(C)OC(=O)NC(Cc1ccc(OCc2ccccc2)cc1)C(=O)NC(CCCCNC(=O)OCc1ccccc1)C(=O)ON1C(=O)CCC1=O (centres undefined) (Boc-Tyr(Bn)-Lys(Cbz)-OSu; configuration not given here) | 47% | 73% (active) | 64.2% | 31% | 66% | 48.5% | 40% | 64% | 38.9% | 31% | 50% | 55.5% | 37% | 70% (active) | 62.5% | 51% | 83% (active) | 57% |
| COc1c(O)ccc2c1CN1CCc3cc4c(cc3C1C2)OCO4 (centres undefined) | 18% | 50% | 65.9% | 9% | 21% | 21.4% | 9% | 65% | 49.2% | 15% | 22% | -16.2% | 6% | 60% | 50.9% | 11% | 35% | 72.2% (active) |
| CNC1c2ccccc2C(=O)c2cc3c(cc21)OCCOCCOCCOCCO3 (centres undefined) | -10% | 7% | 11.8% | -4% | -12% | 8.1% | -10% | -12% | 12.1% | -25% | -12% | 40.8% | -13% | -2% | 20.8% | -6% | 1% | 27.2% |
| N#CC(=C1C=CC(=NOC(=O)Nc2ccccc2)C=C1)c1ccccc1 | 18% | 98% (active) | 99% (active) | 4% | 99% (active) | 99.4% (active) | 11% | 99% (active) | 99.5% (active) | 1% | 99% (active) | 88.3% (active) | -5% | 98% (active) | 99.2% (active) | 5% | 98% (active) | 99.2% (active) |
| CCOC(=O)N1C2C=CC(=O)C(C=C2)N1C(=O)OCC (centres undefined) | -1% | 43% | 72.8% (active) | -9% | 61% | 85.5% (active) | 1% | 73% (active) | 85.1% (active) | 7% | 30% | 67.8% | 1% | 61% | 86.7% (active) | 18% | 85% (active) | 94.3% (active) |
